# Experimental data taken from ChEMBL document CHEMBL3988442, “University of Dundee, Small-Polar-MMV Screening Library” (2021).
# The campaign covered roughly 48,000 compounds. About 13,000 (27%) showed an effect of 50% or more. The list shows a part of the results.
# Tested on: Wolbachia pipientis
# Assay: Anti-Wolbachia Cell-Based Screen
# Format: functional
# Parameters: scale not given: in the data most compounds retested in dose-response had high values
# Settings: 5 µM
row,Compound,Percent Effect
1,Cc1cc(C)n(CC(C)NCc2cnc3c(C)cccn23)n1 (stereo unspecified),-11.8%
2,COC(=O)CCNC(=O)c1nnn(-c2ccc(C)cc2)c1C1CC1,120.1%
3,CC(C)CN1CCCC1c1ccc(C(=O)Nc2cn(C)nn2)s1 (stereo unspecified),6.317%
4,Cc1cc(C)c(CNC(=O)N2CCC(N3CCCCC3)CC2)c(=O)[nH]1,-48.68%
5,O=C(Cn1ccc2ncccc2c1=O)N1CCSCC1,-22.33%
6,O=C(c1ccc(Cl)cn1)N1CCC(COCc2ccccc2)C1 (stereo unspecified),7.677%
7,Cc1ncsc1C(=O)NC1CCN(CC(=O)N(C)c2ccccc2)CC1,-1.351%
8,Cc1cc(NC(=O)CN(C)C2CCCN(c3cccnn3)C2)on1 (stereo unspecified),99.52%
9,COc1ccc2c(c1)C1(CCN(Cc3ccccn3)CC1)N(C)CC2.O=C(O)C(F)(F)F.O=C(O)C(F)(F)F,-3.791%
10,C=C/C=c1\c(=C/C)oc2c(NCc3ccccc3)ncnc12,107.1%
11,CN(Cc1ccc(F)cc1)[C@@H]1CN(S(C)(=O)=O)C[C@H]1O,89.96%
12,Cc1cc(CN2CCN(C(=O)C3(C#N)CCCC3)CC2)on1,-5.531%
13,O=C(NCc1ccco1)Nc1cccc(S(=O)(=O)C(F)F)c1,12.8%
14,O=C(Cc1ccccn1)N1CCC2(CC1)[C@H](O)C[C@@H]2O,131.3%
15,CCc1nc(CN(C)Cc2nc(-c3ccccc3Cl)oc2C)no1,-5.34%
16,COCC(NC(=O)c1ccoc1)c1ccc(C)o1 (stereo unspecified),-2.661%
17,Cn1ccc(N2CCCC(NC(=O)c3ccc(Cl)o3)C2=O)n1 (stereo unspecified),-25.47%
18,O=C(CCn1c(=O)oc2ccccc21)NCC(O)c1ccc(F)c(F)c1 (stereo unspecified),132.5%
19,Cc1cc(C)nc(N2CCN(Cc3nccn3C)CC2)n1.O=CO,104.1%
20,COc1ccc(CN2CCO[C@H]3[C@H](Oc4ccccn4)CC[C@@H]32)cc1.O=C(O)C(F)(F)F.O=C(O)C(F)(F)F,-1.108%
21,CN1CCC2(CCN(CC3CCOCC3)CC2)C1=O.O=C(O)C(F)(F)F,-1.769%
22,COCC(c1ccccn1)N(C)C(=O)c1cc(-c2cccn2C)n[nH]1 (stereo unspecified),-5.051%
23,CC1(C(=O)NCc2cccnc2Oc2ccc(F)c(F)c2)CCCNC1 (stereo unspecified),-1.745%
24,CS(=O)(=O)N1CC[C@H]2O[C@H](C(=O)NCc3cccnc3)CC[C@H]21,-7.533%
25,O=C(CN1CCC(c2cccc(F)c2)C1)NCC(F)(F)F (stereo unspecified),-23.91%
26,CCOc1ccc(C(=O)N2CCCC(c3nccn3C)C2)cc1OCC (stereo unspecified),100.4%

row,Compound,Percent Effect
1,CC(C)N1CCC(Cc2cc(-c3cc(F)ccc3C(=O)O)ncn2)C1 (stereo unspecified),139.5%
2,Cc1cc(N2Cc3cnc(CC(C)C)nc3C2)nc(N)n1,-9.889%
3,CCN(C(=O)CN(Cc1cccc(O)c1)C1CCC(O)CC1)C1CC1 (stereo unspecified),5.971%
4,O=C(O)C(F)(F)F.O=C(O)C(F)(F)F.O=C(O)C(F)(F)F.c1coc(CN2CCOC3(COCCN(Cc4ccncc4)C3)C2)c1 (stereo unspecified),-11.91%
5,CCc1ccc(CN2CCc3ncnc(N4CCOCC4)c3CC2)o1.O=C(O)C(F)(F)F,10.74%
6,CCc1nnc(NC(=O)c2ccc(C3CCCN3CC(C)C)s2)s1 (stereo unspecified),-1.663%
7,CCN(CCCNC(=O)c1ccc(C)[nH]c1=O)S(C)(=O)=O,-16.03%
8,O=C(CSc1ccc2c(c1)OCCO2)NS(=O)(=O)c1ccccc1F,11.66%
9,O=C(O)C(F)(F)F.c1cc(CN2CCO[C@H]3[C@H](OCC4CCOCC4)CC[C@@H]32)co1,111.9%
10,Cc1ccc(C(=O)N2CCC(C(F)(F)F)CC2)cc1N1CCNC1=O,18.95%
11,O=C(NC1CC(=O)N(C2Cc3ccccc3C2)C1)c1ccsc1 (stereo unspecified),-4.544%
12,CN(C)C(=O)Cc1ccccc1NCc1nc(Cc2ccccc2)no1,16.45%
13,Cc1csc(N2CCCN(C(=O)C3(C#N)CCCCC3)CC2)n1,-2.808%
14,Cc1nn(C(C)C)c(C)c1CN1CCC(c2cc(C(C)C)n[nH]2)CC1,4.458%
15,CN1CCN(C(=O)C2(NC(N)=O)CCCCC2)Cc2ccccc21,-12.44%
16,COc1ccccc1C(C)NC(=O)N1CCN(Cc2ccc(Br)s2)CC1 (stereo unspecified),3.107%
17,CCc1nc(C2CCCN2CC(=O)Nc2cc(C)on2)no1 (stereo unspecified),106.9%
18,OCC(CO)Nc1ccc2ccc(Cl)c(Cl)c2n1,21.88%
19,CCCOC1CCCN(c2ccnc(C(=O)NCc3ccco3)c2)C1 (stereo unspecified),6.201%
20,Cn1nc(CNC(=O)C2CC2)cc1C1CC1,4.922%
21,CN1CCN(S(=O)(=O)c2cccc(C#N)c2)c2ccc(F)cc21,4.028%
22,CN(Cc1nc(Cc2cccc(F)c2)no1)C1CCOCC1,108%
23,O=C(NCC1CC1)c1cc(Cl)c2c(c1)OCCCO2,-14.68%
24,Cc1cc(C(=O)N2CCC(Nc3cccnn3)CC2)no1,29.64%
25,COC(=O)NCC(=O)NCC(C)(C)c1cccc(Br)c1,-15.07%
26,Cc1nc(CN2CCN(C(=O)c3ccnc(N(C)C)c3)CC2)cs1,110.9%

row,Compound,Percent Effect
1,CC(=O)NCc1ccc(C(=O)N2CCCC2c2c(C)nn(C)c2C)o1 (stereo unspecified),97.07%
2,CCc1cnc(NCC(c2cccnc2)N2CCOCC2)nc1 (stereo unspecified),1.67%
3,Cn1ncc2c1CCCC2NCc1cnc(-c2ccccc2)nc1 (stereo unspecified),-0.06204%
4,CCOCC(=O)N1CCC(Oc2ccc(C(F)(F)F)cn2)CC1,5.97%
5,O=C(CN1CCCC(c2ccc(C(=O)O)cc2)C1)NC1CC1 (stereo unspecified),-9.643%
6,COCC(=O)NCc1ccc(-c2ccccc2C(=O)O)cn1,123.3614%
7,COc1ccc(-c2cnc3n2CCNC32CCN(S(C)(=O)=O)CC2)cc1,-5.963%
8,CCOCC(=O)N1CCCn2c(CN3CCCCC3)nnc2C1,101.4%
9,CC(C)C(C)(C#N)NC(=O)Cn1cc(C(N)=O)c(-c2ccccc2)n1 (stereo unspecified),12.8%
10,O=C(CCSc1ccccc1)NCCn1nc2ccccn2c1=O,3.117%
11,Cc1cc(=O)[nH]c(-n2nc(C)c(CCC(=O)NCc3cccs3)c2C)n1,127.2%
12,COc1c(C2CCCN2C(=O)c2cnn(C)c2C2CC2)c(C)nn1C (stereo unspecified),-4.592%
13,CCc1nc(CN(C)C2CCN(CCc3cccs3)C2)no1 (stereo unspecified),104.6%
14,O=C(CCCn1ccnc1)N1CCC2(CC1)[C@H](O)C[C@@H]2OCCO,0.2303%
15,Cl.Cl.Cl.OC(CN1CCN(Cc2cccnc2)CC1)c1cccs1 (stereo unspecified),-1.04%
16,O=C1CO[C@H]2CN(Cc3ccc4c(c3)OCO4)C[C@H]2N1,-13.01%
17,O=C(NCCN1CCC(c2cccs2)CC1)c1ccc(F)cc1Cl,122.6%
18,Cc1ccc(-c2n[nH]cc2CNCC2CCN(CC(C)O)CC2)cc1 (stereo unspecified),92.7%
19,Cc1cc(F)ccc1-n1cc(O)c(C(=O)NCC[S+](C)[O-])n1 (stereo unspecified),102.5%
20,CO[C@@H]1CN(S(=O)(=O)c2cn(C)cn2)[C@@H]2CCCO[C@@H]21.O=C(O)C(F)(F)F,7.147%
21,CC(C)Cc1noc(CN(C)C[C@]2(O)CCCN3CCCC[C@@H]32)n1,1.802%
22,CC1CN(Cc2ccccc2)CCCN1CCCS(C)(=O)=O (stereo unspecified),-4.156%
23,CNS(=O)(=O)c1ccc(CN(C)Cc2nc3ccc(F)cc3[nH]2)cc1,112.9%
24,CC(C)NC(=O)CC(C)NCc1cc(Cl)ccc1F (stereo unspecified),1.096%
25,COCCN(Cc1cnn(C)c1)Cc1ccc(C)o1,2.974%
26,CC1N(c2cnn(C)c2)C(=O)COC12CCN(Cc1ccoc1)CC2 (stereo unspecified),110.5%

row,Compound,Percent Effect
1,CC(C)NS(=O)(=O)c1cc(C(=O)O)cc(-c2ccc(CN(C)C)cc2)c1,-14.22%
2,Cc1nn(C)c(C)c1C1COCCN1c1ncnc2sccc12 (stereo unspecified),-13.78%
3,Cc1ccc(CN(Cc2cc(=O)n3cccc(C)c3n2)C(C)C)o1,2.311%
4,CNC(=O)CCN(C)c1nc(-c2ccncc2)nc2c1CCNC2,97.6%
5,CSc1[nH]c(=O)c(C(=O)N2CCCC2c2cccs2)cc1C#N (stereo unspecified),109.4%
6,Cc1ccccc1N1CCN(C(=O)c2cnc(C3CC3)nc2)C(C)C1 (stereo unspecified),-6.259%
7,CCc1nc(C2CCCN2CC(=O)Nc2c(C)nn(C)c2C)no1 (stereo unspecified),-9.932%
8,COc1ccc(C(=O)NC[C@H]2COCc3nc4cc(C)ccc4n32)cc1,-9.863%
9,CCNC(=O)C1CCN(Cc2csc(-c3ccc(C)o3)n2)CC1,8.641%
10,CN(Cc1ccccc1)C(=O)CN1CCCCC1Cn1cncn1 (stereo unspecified),-0.2947%
11,O=C(c1cccc(-c2ncc[nH]2)c1)N1CC[C@H](CO)[C@@H](O)C1,-2.343%
12,NC(=O)Nc1cccc(C(=O)N(Cc2ccc(F)cc2)C2CC2)c1,-11.54%
13,Cn1ccc2c(C(=O)N3CCC4(CCOC4)C3)cccc21 (stereo unspecified),-11.85%
14,O=C([C@H]1C[C@@H]2CN(c3ncc(F)cn3)C[C@H]1O2)N1CCCC1,104.9%
15,COc1cc(C(N)=O)c(N(C)S(C)(=O)=O)cc1OC,-14.68%
16,Cn1cc(C#N)cc1C(=O)N1CCC2(CCCN(CC3CCC3)C2=O)C1 (stereo unspecified),-29.9%
17,COc1ccc(OC)c(-c2nc(CN(C)Cc3nncn3C)c(C)o2)c1,0.1711%
18,O=C(c1cccc(O)c1)N1CCN(Cc2nnc(C3CCC3)o2)CC1,6.828%
19,CCOc1ncccc1NC(=O)N1CCN(c2cccc(C)c2C)CC1,-4.888%
20,CCn1cc(CN2CCC(O)(Cn3nc(C)ccc3=O)CC2)cn1,106.9%
21,COc1ccccc1C(=O)N1Cc2cc(C)ccc2OCC1CN(C)C.Cl (stereo unspecified),-11.9%
22,Cc1nn(CCC(=O)N2CCN(Cc3cnn(C)c3C)CC2)c(C)c1Br,118.1%
23,CN(C)S(=O)(=O)NCC1(c2ccccc2Br)CC1,-6.253%
